Laboratory results: PubChem BioAssay AID489025 (Southern Research Specialized Biocontainment Screening …, 2010)
Screen size: about 2,300 compounds; about 790 (34%) were called active. How the calls were made is not given here. The list shows a part of the results. Results with a measured potency or affinity are listed apart.

Assay: THP-1 cell cytotoxicity, dose response, cytotoxicity control for non-replicating M. tuberculosis project (AID 489025)
Conditions: THP-1 cell viability; series mostly up to 40 µM
For CC(=O)c1c(O)cc(=O)n(-c2ccccc2)c1-c1ccc(C)cc1, the outcome was “inactive”. In the case of O=C(N/N=C/c1ccc(O)cc1)c1cccc(C(F)(F)F)c1, the outcome is reported as “inactive”. In the case of O=C(Nc1nnc(C2=COCCO2)o1)c1cccc(C(F)(F)F)c1, the outcome is reported as “inactive”. For Cc1cc(NC(=O)COC(=O)COc2ccc(C(=O)c3ccccc3)cc2)no1, the outcome was “inactive”. With CC1=NN(C(=O)c2ccccc2F)C(O)(c2ccc(Cl)cc2)C1 (stereo not drawn) the outcome was “inactive”. With CC1=NN(C(=O)c2ccccc2Cl)C(O)(c2ccccc2)C1 (stereo not drawn) the outcome was “inactive”. With CC1=NN(C(=O)COc2ccccc2)C(O)(c2ccccc2)C1 (stereo not drawn) the outcome was “inactive”. In the case of CC1=NN(C(=O)c2ccc(C)o2)C(O)(c2ccccc2)C1 (stereo not drawn), the outcome is reported as “inactive”. For CSc1ccc(COC(=O)CCS(=O)(=O)c2ccc(C)cc2)cc1, the outcome was “inactive”. With CCc1nnc(NC(=O)CN2CCN(c3ccccc3F)CC2)s1 the outcome was “inactive”. In the case of CCOC(=O)COc1c(-c2ccc(OC)cc2)oc2ccccc2c1=O, the outcome is reported as “inactive”. With O=C(OCc1nnc(-c2ccccc2)o1)c1cc([N+](=O)[O-])ccc1Cl the outcome was “inactive”. For CCCOc1ccc(N2CC(C(=O)Nc3ccccc3F)CC2=O)cc1 (stereo not drawn), the outcome was “inactive”. In the case of O=C(NC(=S)N1CCN(Cc2ccc3c(c2)OCO3)CC1)c1ccc(Cl)cc1, the outcome is reported as “inactive”. For Nc1ccc(Nc2ccccc2)cc1, the outcome was “inactive”. With CC(C)=CCN1CCN(CCC2=C(C)CCCC2(C)C)CC1CCO (stereo not drawn) the outcome was “inactive”. With CC(C)c1ccc(OCC(=O)NC2=NCCS2)cc1 the outcome was “inactive”. In the case of O=C(/C=C/Nc1ccccc1O)c1ccco1, the outcome is reported as “inactive”. For O=C(Oc1ccccc1)c1ccc(NC(=O)c2ccco2)cc1, the outcome was “inactive”. With CC1=NN(C(=O)COc2ccccc2C)C(O)(c2ccc(Cl)cc2)C1 (stereo not drawn) the outcome was “inactive”. With CC(C)(C)OC(=O)N/N=C\c1ccc(OC(=O)c2ccco2)cc1 the outcome was “inactive”. With O=C(Nc1nccs1)c1ccc(Br)cc1 the outcome was “inactive”. For O=C(CNC(=O)c1ccc(Br)cc1)c1ccc(Br)cc1, the outcome was “inactive”. In the case of O=C(CNC(=O)c1ccccc1)OC1CCCCC1, the outcome is reported as “inactive”. For O=[N+]([O-])c1ncccc1Oc1nc(-c2cccnc2)nc2ccccc12, the outcome was “inactive”. With CCOc1ccc(N2CC(=O)Nc3ccccc3NCC2=O)cc1 the outcome was “inactive”. In the case of CCOc1ccc(OCc2ccc(C(=O)OCc3ccccn3)o2)cc1, the outcome is reported as “inactive”. In the case of CCOc1cc(/C=N/NC(=O)c2ccccn2)ccc1OC(=O)c1cccs1, the outcome is reported as “inactive”. In the case of COC(=O)c1ccc(COC(=O)c2ccccn2)cc1, the outcome is reported as “inactive”. With O=C(N[C@@H]1C[C@H]2CC[C@@H]1C2)c1ccco1 the outcome was “inactive”. With Clc1ccc(SCCOCCN2CCc3ccccc3C2)cc1 the outcome was “inactive”. With O=C(OCn1nnc2ccccc2c1=O)c1cccs1 the outcome was “inactive”. In the case of COc1ccccc1C1=NOC(COC(=O)c2ccc([N+](=O)[O-])cc2)C1 (stereo not drawn), the outcome is reported as “inactive”. With COc1cccc(OCc2nnc(-c3cccs3)o2)c1 the outcome was “inactive”. With Fc1ccc(-c2nnc(CSc3nnc(-c4cccs4)o3)o2)cc1 the outcome was “inactive”. With Fc1ccc(-c2nnc(-c3ccc(F)cc3)o2)cc1 the outcome was “inactive”. For Cc1ccc(-c2nnc(-c3cccs3)o2)cc1, the outcome was “inactive”. With O=C1N=c2ccccc2=C1c1c(O)n(-c2cccc(F)c2)[nH]c1=O the outcome was “inactive”. In the case of CCCn1nnnc1NCc1ccc(C(C)C)cc1, the outcome is reported as “inactive”. In the case of Cc1ccnc(-n2c(C)cc(/C=C3\C(=O)NC(=S)N(C)C3=O)c2C)c1, the outcome is reported as “inactive”. With CCn1c(O)c(C(=O)CC2NCCc3ccccc32)c(=O)n(CC)c1=S (stereo not drawn) the outcome was “inactive”. With CCOc1ccc(NC(=O)CCc2ccc(C)o2)cc1 the outcome was “inactive”. With Cc1cc(C)c2c(=O)n(CC(=O)Nc3cccc(Cl)c3C)sc2n1 the outcome was “inactive”. With COc1ccc(OCCOC(=O)CCS(=O)(=O)c2ccc(C)cc2)cc1 the outcome was “inactive”. With Cc1ccc(OC(=O)CCS(=O)(=O)c2ccc(C)cc2)cc1 the outcome was “inactive”. With COC(=O)COc1ccc(-c2ccccc2)cc1C=O the outcome was “inactive”. For COC(=O)c1ccc(COC(=O)CCS(=O)(=O)c2ccc(C)cc2)cc1, the outcome was “inactive”. For COc1ccc(-c2cc(=O)oc(-c3cccc(C)c3)n2)cc1, the outcome was “inactive”. In the case of COc1ccc(-c2cc(O)cc(O)c2)cc1, the outcome is reported as “inactive”. In the case of COC(=O)COc1ccc2c(=O)c(-c3ccccc3)coc2c1, the outcome is reported as “inactive”. With Cc1cc(Br)ccc1OCC(=O)NNC(=O)C(=O)Nc1ccccc1 the outcome was “inactive”. For O=C1CCCC(O)=C1C=Nc1ccc2c(c1)oc1ccccc12, the outcome was “inactive”. For C(#CCN1CCOCC1)COCc1ccccc1, the outcome was “inactive”. With CC(CCc1ccccc1)NC(=O)COC(=O)c1cccs1 (stereo not drawn) the outcome was “inactive”. With Cc1nc2scc(-c3ccccc3)c2c(=O)o1 the outcome was “inactive”. In the case of CCN(CC)c1ccc(NC2CC(=O)N(CCc3ccc(OC)cc3)C2=O)cc1 (stereo not drawn), the outcome is reported as “inactive”. With O=C(OCc1nnc(-c2ccccc2)o1)c1ccc(Br)o1 the outcome was “inactive”. In the case of CCCOC(=O)c1ccc(NC(=O)C2C3C=CC(O3)C2C(=O)O)cc1 (stereo not drawn), the outcome is reported as “inactive”. In the case of C=CCNc1nc(C(=O)OCC(=O)c2cccc(Br)c2)cs1, the outcome is reported as “inactive”. In the case of Fc1cccc2sc(N3CCCC3)nc12, the outcome is reported as “inactive”. With Cc1ccc(C(=O)N/N=C/C=C/c2ccccc2)cc1 the outcome was “inactive”. In the case of Cc1ccc(NC(=S)C2=C(O)c3sccc3N(C)S2(=O)=O)cc1, the outcome is reported as “inactive”. In the case of O=C(CCNc1ccc(Cl)c(C(F)(F)F)c1)c1ccco1, the outcome is reported as “inactive”. For C/C(=N\NC(=O)c1ccccc1)c1nc2ccccc2n1C, the outcome was “inactive”. For O=C(NCCSc1ccccc1)c1ccc(Br)cc1, the outcome was “inactive”. For COc1ccc(NC(=O)c2nc3ccccc3s2)cc1, the outcome was “inactive”. With CN(C)c1ccc(NC(=O)COC(=O)c2cc(Cl)ccc2[N+](=O)[O-])cc1 the outcome was “inactive”. With CCOC(=O)CNc1ccc(C(=O)OCC)cc1[N+](=O)[O-] the outcome was “inactive”. With CC(C)=CCN1CCN(Cc2cn(C(C)C)c3ccccc23)CC1CCO (stereo not drawn) the outcome was “inactive”. For COc1cccc2cc(-c3nc4ccccc4[nH]3)c(=O)oc12, the outcome was “inactive”. For CSc1nc(=S)cc(C)[nH]1, the outcome was “inactive”. In the case of CC(NC(=O)c1cc([N+](=O)[O-])cc([N+](=O)[O-])c1)c1ccc(-n2ccnc2)cc1 (stereo not drawn), the outcome is reported as “inactive”. With COc1cccc(NC(=O)c2cnc(SC)nc2)c1 the outcome was “inactive”. In the case of COc1ccccc1NC(=O)c1cnc(SC)nc1, the outcome is reported as “inactive”. With Cc1ccc(S(=O)(=O)NCc2ccc(C(=O)NCCCN3CCC(Cc4ccccc4)CC3)cc2)cc1 the outcome was “inactive”. For Nc1c(Cl)cc(Cl)cc1C(=O)OCC(=O)N1CCCC1, the outcome was “inactive”. In the case of COc1ccccc1-c1cc(SC)c(C#N)c(=O)o1, the outcome is reported as “inactive”. With COc1ccccc1-c1nnc(-c2ccc(C)cc2)o1 the outcome was “inactive”.
